RGS8-Gao – RGS8-Galphao binding modulators, primary screen, biochemical, multiplexed bead flow cytometry; AID 1423, 2008; Guanine nucleotide-binding protein G(o) subunit alpha (Homo sapiens), P09471; actives 0.34% (n = 220,000); actives lie on both sides; response (percent of control binding), % at 10 µM; in the data active = response below about 60% or above about 140%; inactive = in between;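 also: Galphao activated as the GDP aluminium fluoride complex binding bead-coupled RGS8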
Target sequence (P09471 whole entry, looked up): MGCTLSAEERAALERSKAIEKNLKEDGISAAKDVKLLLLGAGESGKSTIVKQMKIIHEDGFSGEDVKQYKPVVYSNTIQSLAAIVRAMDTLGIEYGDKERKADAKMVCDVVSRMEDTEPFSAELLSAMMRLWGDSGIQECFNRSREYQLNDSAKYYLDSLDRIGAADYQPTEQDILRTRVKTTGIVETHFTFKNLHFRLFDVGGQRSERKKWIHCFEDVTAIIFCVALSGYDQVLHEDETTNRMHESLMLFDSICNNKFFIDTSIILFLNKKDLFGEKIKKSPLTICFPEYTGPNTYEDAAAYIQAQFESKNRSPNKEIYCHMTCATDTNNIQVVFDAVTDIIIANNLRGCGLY
GSH fluor – compound fluorescence on glutathione beads, profiling panel, artefact control, biophysical, 488/530 nm, flow cytometry | actives 0.25% (n = 190,000) | fluorescence (KMESF) at 10 µM | AID 1776, 2009 | GSH beads flow cytometry, compound fluorescence 488/530 nm; stronger effect = higher value; in the data active = fluorescence above about 89;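 also: glutathione beads carrying GST-tagged Bcl family fusion proteins plus one bare bead set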
Avidin bead fluor – green autofluorescence of compounds with avidin beads – biophysical, 488/530 nm, flow cytometry, artefact control, profiling panel; fluorescence (KMESF) at 10 µM; compound fluorescence 488/530 nm; stronger effect = higher value; AID 1775, 2009; actives 0.38% (n = 220,000); in the data active = fluorescence above about 47
RGS16-Gao HTS – modulators of RGS16 binding to Galphao, primary screen, biochemical, human proteins, multiplexed bead flow cytometry; binding response (% of control), % at 10 µM; AID 1441, 2008; actives 0.38% (n = 220,000); bead-based flow cytometry RGS16-Galphao binding, fluorescence; actives lie on both sides; call rule not given here;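 also: Galphao activated by GDP with aluminum fluoride before binding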
Target sequence (O15492 whole entry, looked up): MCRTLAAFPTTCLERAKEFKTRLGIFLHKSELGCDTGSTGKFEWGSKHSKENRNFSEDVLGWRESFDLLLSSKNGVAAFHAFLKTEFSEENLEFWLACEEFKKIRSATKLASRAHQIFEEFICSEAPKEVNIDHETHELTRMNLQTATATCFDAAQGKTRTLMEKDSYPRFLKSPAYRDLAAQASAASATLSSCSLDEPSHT
Target sequence (P09471 whole entry, looked up): as the sequence (P09471 whole entry, looked up) above
RGS4-Gao reg – modulators of RGS4 binding to Galphao, primary screen, biochemical, multiplexed bead flow cytometry | binding response (% of control), % at 10 µM | actives lie on both sides | AID 1415, 2008 | actives 0.33% (n = 220,000) | Guanine nucleotide-binding protein G(o) subunit alpha (Homo sapiens), P09471; in the data active = binding response below about 49% or above about 150%; inactive = in between;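 also: fluorescent Galphao activated with aluminum fluoride binding bead-coupled RGS4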
RGS7-Gao – RGS7-Galphao binding modulators, primary screen, biochemical, multiplexed bead flow cytometry | Guanine nucleotide-binding protein G(o) subunit alpha (Homo sapiens), P09471 | binding response (% of control), % at 10 µM | actives lie on both sides | actives 0.35% (n = 220,000); in the data active = binding response below about 49% or above about 150%; inconclusive = no clear call, values can overlap the other calls; inactive = in between;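 also: fluorescent Galphao held in activated GDP-AlF4 state binding bead-coupled RGS7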
Numbers stand for hits; . = inactive; ? = inconclusive; / = not tested or not shown; [ ] = remark or other dose. Shown are actives, neighbours in structure and some others; about 1.2% of the full set was active somewhere.

SMILES	RGS8-Gao	GSH fluor	Avidin bead fluor	RGS16-Gao HTS	RGS4-Gao reg	RGS7-Gao
CC(C)(C)C1CCC(=NNC(=O)CN(c2ccccc2)S(=O)(=O)c2ccccc2[N+](=O)[O-])CC1 (stereo not given)	.	.	53	.	.	.
O=C(NCc1cccnc1)c1ccc(COc2ccc(Cl)cc2Cl)o1	.	.	.	.	.	.
Cc1ccc(NC(=O)COC(=O)C2CC(=O)N(Cc3ccccc3)C2)cc1S(=O)(=O)N(C)C (stereo not given)	.	.	.	.	.	?
N#CC(C(=O)Nc1ccc(Cl)c(Cl)c1)=C1Nc2ccccc2N1	.	.	50	.	.	.
CCN(Cc1ccccc1)C(c1ccncc1)c1nnnn1C(C)(C)C (stereo not given)	.	.	49	.	.	.
CCNC(=S)N(Cc1ccco1)Cc1cc2cc(OCC)ccc2[nH]c1=O	.	.	.	.	.	.
O=C(CN(C(=O)CCC(=O)Nc1nccs1)c1cccc(F)c1)NCC1CCCO1 (stereo not given)	.	.	59	.	.	.
S=C(NCc1ccc2[nH]c3c(c2c1)CCCC3)Nc1ccccc1	.	.	.	.	49	.
COc1ccccc1C(=O)Nc1nnc(SCC(=O)Nc2ccc3c(c2)oc2ccccc23)s1	.	811	.	.	.	.
COc1ccc(-c2cc(C(F)(F)F)nc(SCC(=O)NCc3cnn(C)c3C)n2)cc1OC	.	.	.	.	.	.
O=C(Nc1ccccc1N1CCCC1)c1cccc(Cl)c1Cl	.	.	.	.	.	.
CCOC(=O)c1nnn(-c2ccc([N+](=O)[O-])cc2[N+](=O)[O-])c1C	.	.	.	.	.	.
Cc1cc2nc(-c3ccc(SCC(=O)Nc4ccc5c(c4)OCCO5)nc3)[nH]c2cc1C	.	.	53	.	.	.
Cc1sc2ncn(CC(=O)NCCCC(=O)N3CCN(c4ccccn4)CC3)c(=O)c2c1C	.	.	.	.	.	.
CCOc1ccc2nc(NC(=O)c3ccoc3C)sc2c1	.	.	56	.	.	.
O=S(=O)(N1CCCCC1)n1nnc2ccccc21	.	.	49	.	.	.
CCOC(=O)C1C(c2cccs2)NC(=O)N(C)C1(O)C(F)(F)F (stereo not given)	.	.	59	.	.	.
N#CCCN(Cc1cccnc1)C(=S)NC(=O)C1CC1	.	.	.	.	.	.
O=C(NCCOC(=O)c1ccccc1C(=O)OCCNC(=O)c1cccnc1)c1cccnc1	.	.	.	.	.	.
Cc1c(CCCN)c2ccccc2n1Cc1ccccc1	.	.	.	.	.	.
O=S(=O)(Nc1ccccc1)c1ccc2c(c1)CCO2	.	/	.	.	.	?
Cc1nnc(SCc2nnc(-c3ccccc3)o2)n(N)c1=O	.	264	.	.	.	.
COc1ccc(NC(=O)CSc2nnc(CNC(=O)c3ccco3)o2)cc1	.	.	.	.	.	.
CN1C(=O)c2ccccc2Sc2ccc(NC(=O)NC3CC3)cc21	.	.	92	.	.	.
Cc1ccc(C(=O)COC(=O)CCC(=O)Nc2ccccc2Cl)cc1[N+](=O)[O-]	.	.	.	.	.	.
SMILES	RGS8-Gao	GSH fluor	Avidin bead fluor	RGS16-Gao HTS	RGS4-Gao reg	RGS7-Gao
CC(=O)NC1(C(F)(F)F)NC(=O)N(CC(C)C)C1=O (stereo not given)	.	.	53	.	.	.
O=C(NCCCn1ccnc1)c1cc(S(=O)(=O)N2CCOCC2)ccc1F	.	.	.	.	.	.
O=C(OCC(=O)N1CCN(C(=O)c2ccco2)CC1)C1=COCCO1	.	.	82	.	.	.
CCN(CC)c1ccc(/C=C2\C(=O)c3ccc(C(=O)O)cc3C2=O)cc1	.	306	.	.	.	.
COc1ccc(C2=C(O)C(C)N(c3ccccc3)C2=N)cc1OC (stereo not given)	.	.	53	.	.	.
O=S(=O)(c1ccc(Br)s1)N1CCc2ccccc2C1	.	.	48	.	.	.
Cc1ccc(NC(CNS(=O)(=O)c2ccc(Cl)cc2)c2ccccc2)cc1 (stereo not given)	.	.	121	.	215[activator]	255[activator]
COc1cc(C(=S)N2CCCC2)cc(Cl)c1OCC(=O)Nc1ccc(C)cc1C	.	.	.	.	.	.
CC(C(=O)N1c2ccc(F)cc2CCC1C)N1C(=O)c2ccccc2C1=O (stereo not given)	.	.	48	.	.	.
Cc1ccc2nc(-c3ccc(SCC(=O)Nc4ccc5c(c4)OCCO5)nc3)[nH]c2c1	.	.	.	.	.	.
O=C(NCc1ccccc1)c1cc2ccccc2o1	.	.	.	.	.	.
C=CCn1c(O)c(N=NC(=O)OCC)c2ccccc21	.	.	.	.	.	.
NS(=O)(=O)c1ccc(CCNC(=O)c2cncc(Br)c2)cc1	.	.	50	.	.	.
COc1ccc(NC(=O)CCNS(=O)(=O)c2ccc3c(c2)c(=O)n(C)c(=O)n3C)cc1	.	.	69	.	.	.
OC(CN1CCCCC1)Cn1c(C(F)(F)F)nc2ccccc21 (stereo not given)	.	.	.	.	.	.
O=C(CSCc1ccc(Cl)cc1)c1ccco1	.	260	.	.	.	.
Cc1ccc(NC(=O)CCCSc2ccccc2)cc1S(=O)(=O)N1CCOCC1	.	.	101	.	.	.
Cc1ccc(C(=O)NCCc2ccc(S(N)(=O)=O)cc2)o1	.	.	.	.	.	.
CN(Cc1cn(C)nc1-c1ccccc1F)CC1CCN(Cc2ccccc2)CC1	.	/	.	.	.	?
Cc1ccccc1OCC(=O)N(Cc1cccs1)C1CCS(=O)(=O)C1 (stereo not given)	.	.	.	.	.	.
CCCCCCCC#Cc1ccccc1/C=N/S(=O)c1ccc(C)cc1 (stereo not given)	.	.	.	.	.	.
CSc1cccc(NC(=S)Nc2cc(C)ccc2C)c1	.	/	.	.	.	?
Cc1cc(C)c2ccc(=O)n(CC(=O)N/N=C/c3ccccc3Cl)c2n1	.	/	.	.	.	?
CC(c1ccccc1)n1c(-c2cccs2)nc2c(c(=O)c3ccccc3n2C)c1=O (stereo not given)	.	/	/	.	.	?
CCOc1ccc(OCC)c(NC(=O)C2CCN(c3ncccn3)CC2)c1	.	.	.	.	.	.
O=C(COc1ccc(-c2nnco2)cc1)NC1CCCc2ccccc21 (stereo not given)	.	233	.	.	.	.
C=C1SC(=Nc2c(C)cccc2Cl)N(C(=O)c2sc3ccccc3c2Cl)C12CCCCC2	.	/	.	.	.	?
CC1(c2nnc(-c3ccncc3)o2)CC(c2ccc(F)cc2)=NO1 (stereo not given)	.	/	.	.	.	?
